Source: PubChem BioAssay (several laboratories)
HSF1 inh = HSF1 inhibition; NIH3T3-HGL HSE-luciferase, MG132-induced, luminescence 8 h; stronger effect = lower value; activity change, negative = inhibition, % at 7.5 µM (by protocol); 300,000 compounds, 0.77% hits;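 active = more than half of replicate wells show activity change below -50%, luminescence cut by over half; inconclusive = some wells, but at most half, below -50%; inactive = no replicate well below -50%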;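 note: luciferase reports HSF-1 transcriptional activity via heat shock element; 0% = median of DMSO wells and -100% = zero luminescence signal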
HSP90 inh = inhibitors of HSP90 luciferase refolding in rabbit reticulocyte lysate. luciferase refolding luminescence, 3 h. inhibition, % at 5.6 µM. 290,000 compounds, 0.91% hits;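 active = inhibition above the screen-wide mean plus 3 SD, computed separately per campaign, cut at about 16% in these data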;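 note: 0% = DMSO wells and 100% = 60 µM geldanamycin wells; inhibitors lower the luminescence because luciferase stays unfolded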
dFosB activator = mouse delta FosB homodimer activation | P13346 | purified delta FosB, TAMRA-CDK5 oligo fluorescence polarization; percent of positive-control signal above neutral wells | activation, % at 25 µM | 340,000 compounds, 0.99% hits;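 active = mean activation above about 17%, with every replicate also reaching it, limit read from the data, passing the limit was not always enough; inconclusive = only one of the two conditions met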
Target sequence (P13346 whole entry, looked up): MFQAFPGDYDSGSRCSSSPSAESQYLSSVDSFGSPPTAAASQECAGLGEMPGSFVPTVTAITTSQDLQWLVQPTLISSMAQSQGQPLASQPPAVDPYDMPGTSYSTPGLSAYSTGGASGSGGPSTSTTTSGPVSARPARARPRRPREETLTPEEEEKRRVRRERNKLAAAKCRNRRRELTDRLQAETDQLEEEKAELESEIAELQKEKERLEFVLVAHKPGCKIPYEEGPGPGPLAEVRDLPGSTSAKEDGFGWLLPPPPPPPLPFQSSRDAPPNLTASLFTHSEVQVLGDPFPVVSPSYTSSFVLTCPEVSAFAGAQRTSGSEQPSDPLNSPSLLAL
HSF-1 act = increases HSF-1 driven luciferase reporter signal. activation, % at 9 µM. NIH3T3-HGL HSF-1 luciferase reporter, MG132, 8 h; 100% = twice DMSO control signal. AID 504408. 300,000 compounds, 1.7% hits;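 active = mean replicate activation of at least 50% with a set share of replicates each reaching 50%; inconclusive = only one of those two conditions met; inactive = mean below 50% and too few replicates reaching it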;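 note: 0% = median of the neutral control wells and 100% = twice that signal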
MPTP block = permeability transition pore inhibition; 360,000 compounds, 1.4% hits; isolated mouse mitochondria, Ca2+ swelling absorbance, 30 min; inhibition, % at 10 µM;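 active = inhibition of 50% or more, scaled per plate between neutral and stimulator controls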;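 note: 0% = DMSO wells given calcium and 100% = 1 mM EGTA wells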
Platelet DG rel = modulates dense granule release in human platelets. 300,000 compounds, 0.22% hits. human platelet-rich plasma, SFLLRN dense granule ATP release, luminescence. inhibition, %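 (compounds screened at 7.5 µM in platelet-rich plasma)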. AID 1663;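 active = mean replicate score, as percent of positive control, at or above 50; inconclusive = mean below 50 but at least one replicate at or above 50; inactive = mean and every replicate below 50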
Numbers without * were called inactive; ? = inconclusive; nt = no result shown. The list is not random: actives were taken first. Their share in the collection is about 4.9%.

SMILES	HSF1 inh	HSP90 inh	dFosB activator	HSF-1 act	MPTP block	Platelet DG rel
COCCn1c(C)cc(C(=O)COC(=O)c2ccc(N3CCCC3=O)cc2)c1C	0	-2	-8	-1	0	-2
O=C(NCCc1ccccc1)C(=O)NCC1OCCCN1S(=O)(=O)c1cc(F)ccc1F (stereo not drawn)	-2	16*	-7	-2	-1	0
COc1ccc2cc3c(N)nn(C(=O)Cc4ccc(Cl)cc4)c3nc2c1	-9	1	0	-14	0	-7
Cc1cc(C(O)c2ncc(-c3ccc(Cl)cc3)[nH]2)ccc1F (stereo not drawn)	nt	nt	nt	nt	2	nt
CN(C(=O)c1cccc(NC(=O)Cc2ccc(NC(=O)C3CCCN(S(=O)(=O)c4cccc([N+](=O)[O-])c4)C3)cc2)c1)C1CCCCC1 (stereo not drawn)	nt	nt	3	nt	2	nt
COc1ccc(CCNC(=O)c2sc3cc(C)ccc3c2Cl)cc1	0	0	-1	3	1	-10
CCN1CCN(c2ccc(Nc3ccnc4ccccc34)cc2)CC1	nt	nt	36*	nt	0	nt
CCCCN(C)C(=O)CCC(=O)Nc1ccc2nc(N3CCN(C)CC3)cc(C)c2c1	-70*	1	-12	-76	2	-2
CC(=O)Nc1nc(C)c(-c2csc(Nc3cccc(C(C)=O)c3)n2)s1	0	4	-11	16	-1	6
COC(=O)C1=CN(c2cccc(OCc3ccccc3)c2)C(N)=C(C#N)C1c1cccc(F)c1 (stereo not drawn)	nt	nt	nt	nt	0	nt
COc1ccc(OC)c(-c2csc(NC(=O)CSc3nnnn3C)n2)c1	2	nt	33*	-10	2	nt
COC(=O)Cc1ccc(NC(=S)NCCC(C)C)cc1	-2	4	-7	9	4	-5
N=c1n(CC(=O)c2ccc(Br)cc2)c2ccccc2n1Cc1ccccc1	nt	nt	35*	nt	0	nt
CCOC(=O)c1sc(=NC(=O)c2ccccc2)n(C)c1C	14	-8	-8	61*	2	8
N=C1C(c2nc3ccccc3[nH]2)=C(O)CN1c1ccccc1	17	-3	3	13	0	3
O=C(c1cc(-c2ccc(F)cc2)on1)N1CCCCCC1	5	17*	0	6	0	-3
CN(C(=S)Nc1ccc(SC(F)F)cc1)C(c1ccccc1)c1ccccc1	-3	0	-2	-6	0	3
CCN1CCN(C(=O)c2ccc3c(Cl)c4c(nc3c2)CCCC4)CC1	72	9	-12	114*	0	3
CC(=O)Nc1ccc(NC(=O)c2csc([C@@H]3C[C@H](O)[C@@H](CO)O3)n2)cc1	nt	nt	nt	nt	0	nt
Cc1cccc(N2CCN(C(=O)COc3noc4nc(C)cc(C)c34)CC2C)c1 (stereo not drawn)	nt	nt	nt	nt	0	nt
OC(c1cc(F)cc(Cl)c1)c1ncc(-c2ccc(Cl)cc2)[nH]1 (stereo not drawn)	nt	nt	nt	nt	21	nt
CCCC(=O)Nc1cccc(NC(=O)c2ccccc2Br)c1	nt	-2	-2	nt	-1	86*
CC(C)CC(=O)NC(NC(=O)CC(C)C)c1cccc([N+](=O)[O-])c1	-70*	-1	1	-77	-1	5
O=C(CCC1CCN(C(=O)c2ccco2)CC1)NCc1ccc(F)cc1	-3	-2	4	1	0	4
Cc1ccc(-n2c(C)cc(/C=C3\SC(=O)NC3=O)c2C)cc1	38	-2	-10	61*	2	-1
SMILES	HSF1 inh	HSP90 inh	dFosB activator	HSF-1 act	MPTP block	Platelet DG rel
CCCCn1c(SCc2nc3ccccc3s2)nc2ccccc2c1=O	14	3	-4	39	5	3
COc1ccc(CCNC(=O)c2nonc2N)cc1	41	-3	-1	61*	-1	0
COc1ccc(C2NC(=O)c3n[nH]c(C)c32)c(OC)c1 (stereo not drawn)	10	0	-1	11	0	62*
CCCC(c1nnnn1C(C)(C)CC)N(Cc1ccco1)Cc1cc2ccc(OC)cc2[nH]c1=O (stereo not drawn)	23	6	-9	57*	-2	2
CCOC(=O)C1(C)CCCN1C(=O)c1ccc(C(=O)OC)cc1 (stereo not drawn)	nt	nt	nt	nt	1	nt
CS/C(Nc1cc(Cl)ccc1Cl)=C(/C#N)C(=O)c1ccco1	27	2	-4	54*	36	3
O=C(N/N=C/c1ccccc1F)NC12CC3CC(CC(C3)C1)C2	49	1	-1	87*	1	-2
O=C(CSC1CS(=O)(=O)c2cc([N+](=O)[O-])ccc21)NNC(=O)c1ccc(Cl)cc1 (stereo not drawn)	16	-2	-5	61*	1	5
COc1cccc(CNC(=O)C2CCCN(c3nn4c(=O)cc(C)nc4s3)C2)c1 (stereo not drawn)	nt	9	0	nt	1	nt
